Results on one sequence are retold here after article PMC7862700, “An all-to-all approach to the identification of sequence-specific readers for epigenetic DNA modifications on cytosine”.

What all share (experiment): DAPPL (digital affinity profiling via proximity ligation, sequencing); 10 mM Tris-HCl pH 7.5, 50 mM NaCl, 1 mM DTT, 4% glycerol, room temperature, 30 min; GST-TFs on glutathione beads, 16-mer random dsDNA library, 0.1% formaldehyde crosslink after washing; high values mean tight binding
For one experiment, the target named is T1, FEV (Homo sapiens, UniProt Q99581 1-238).
T1 sequence: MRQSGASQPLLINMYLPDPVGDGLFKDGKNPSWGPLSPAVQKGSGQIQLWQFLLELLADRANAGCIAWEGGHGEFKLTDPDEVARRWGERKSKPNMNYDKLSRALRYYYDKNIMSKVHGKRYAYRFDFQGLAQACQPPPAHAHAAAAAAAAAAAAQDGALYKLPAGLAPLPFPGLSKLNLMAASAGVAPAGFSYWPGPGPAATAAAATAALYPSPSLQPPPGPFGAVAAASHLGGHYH
Conditions: protein: recombinant; tags: N-terminal GST; dsDNA, one strand shown. Put shortly: (§1)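 In yeast, human transcription factors were expressed with a GST fusion, then pulled down on glutathione beads and given DNA barcodes. Pooled with a tag-only sample, they were exposed to 200 nmole of a 16-mer random double-stranded DNA library (Tris/NaCl/DTT/glycerol buffer, room temperature, 30 min), washed, crosslinked with 0.1% formaldehyde, proximity-ligated using BsaI/T4 ligase for 1 h at 37 °C, PCR-amplified and read on an Illumina NextSeq500. Each hexamer's frequency of reads for a factor, divided by the matching frequency for the tag-only sample, gives the binding signal.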

A further experiment addresses ETV5 (Homo sapiens, UniProt P41161 1-510). The settings on record: protein: recombinant; tags: N-terminal GST; dsDNA, one strand shown. The method, boiled down: as §1
The next experiment addresses HSF1 (Homo sapiens, UniProt Q00613 1-529). Conditions: protein: recombinant; tags: N-terminal GST; chain copies: 3; dsDNA, one strand shown. Put shortly:
as §1

A further experiment deals with T2, SPIC (Homo sapiens, UniProt Q8N5J4 1-248).
T2 sequence: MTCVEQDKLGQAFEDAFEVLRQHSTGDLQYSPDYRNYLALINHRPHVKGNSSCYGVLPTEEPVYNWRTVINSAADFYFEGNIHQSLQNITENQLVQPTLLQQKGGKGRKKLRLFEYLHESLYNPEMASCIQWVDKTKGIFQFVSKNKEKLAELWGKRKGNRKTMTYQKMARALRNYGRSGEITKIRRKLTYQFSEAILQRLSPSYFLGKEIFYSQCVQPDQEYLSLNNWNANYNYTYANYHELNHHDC
Conditions: protein: recombinant; tags: N-terminal GST; dsDNA, one strand shown. The method, boiled down: as §1

The target of a further experiment is ELF4 (Homo sapiens, UniProt Q99607 1-663). Conditions: protein: recombinant; tags: N-terminal GST; dsDNA, one strand shown. The method, boiled down: as §1
Sequence of ELF4 (Q99607 whole entry): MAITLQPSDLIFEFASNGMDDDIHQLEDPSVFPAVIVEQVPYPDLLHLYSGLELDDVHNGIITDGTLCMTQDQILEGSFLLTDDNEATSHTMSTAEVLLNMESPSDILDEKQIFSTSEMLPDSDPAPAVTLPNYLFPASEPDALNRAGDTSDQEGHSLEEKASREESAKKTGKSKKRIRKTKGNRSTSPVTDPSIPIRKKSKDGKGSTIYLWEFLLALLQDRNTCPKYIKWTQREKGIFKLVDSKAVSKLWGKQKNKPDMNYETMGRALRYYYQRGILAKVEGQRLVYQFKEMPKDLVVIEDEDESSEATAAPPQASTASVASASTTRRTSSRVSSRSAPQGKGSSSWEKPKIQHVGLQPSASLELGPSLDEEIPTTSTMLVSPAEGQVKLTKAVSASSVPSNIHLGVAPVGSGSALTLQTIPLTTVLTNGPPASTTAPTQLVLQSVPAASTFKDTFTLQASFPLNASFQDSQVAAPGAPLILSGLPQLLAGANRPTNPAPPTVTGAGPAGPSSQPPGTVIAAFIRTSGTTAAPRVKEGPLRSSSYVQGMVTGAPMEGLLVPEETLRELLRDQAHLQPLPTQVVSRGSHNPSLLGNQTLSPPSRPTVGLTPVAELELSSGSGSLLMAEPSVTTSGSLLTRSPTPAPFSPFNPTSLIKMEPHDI
A further experiment concerns the target T3, ELK4 (Homo sapiens, UniProt P28324-2 1-405).
T3 sequence: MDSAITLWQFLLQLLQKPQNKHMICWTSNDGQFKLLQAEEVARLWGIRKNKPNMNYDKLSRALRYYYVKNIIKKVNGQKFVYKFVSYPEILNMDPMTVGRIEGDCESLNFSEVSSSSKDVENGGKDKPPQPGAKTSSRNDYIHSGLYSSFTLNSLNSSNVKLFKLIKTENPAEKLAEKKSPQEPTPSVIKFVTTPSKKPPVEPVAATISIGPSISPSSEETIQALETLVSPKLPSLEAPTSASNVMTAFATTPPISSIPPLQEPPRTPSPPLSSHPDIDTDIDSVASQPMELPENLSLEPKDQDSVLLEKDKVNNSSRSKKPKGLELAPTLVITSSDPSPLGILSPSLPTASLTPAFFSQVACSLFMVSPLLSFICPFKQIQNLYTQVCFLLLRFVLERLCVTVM
The settings on record: protein: recombinant; tags: N-terminal GST; dsDNA, one strand shown. Put shortly: as §1

Another experiment deals with T4, ETV2 (Homo sapiens, UniProt O00321 1-342).
T4 sequence: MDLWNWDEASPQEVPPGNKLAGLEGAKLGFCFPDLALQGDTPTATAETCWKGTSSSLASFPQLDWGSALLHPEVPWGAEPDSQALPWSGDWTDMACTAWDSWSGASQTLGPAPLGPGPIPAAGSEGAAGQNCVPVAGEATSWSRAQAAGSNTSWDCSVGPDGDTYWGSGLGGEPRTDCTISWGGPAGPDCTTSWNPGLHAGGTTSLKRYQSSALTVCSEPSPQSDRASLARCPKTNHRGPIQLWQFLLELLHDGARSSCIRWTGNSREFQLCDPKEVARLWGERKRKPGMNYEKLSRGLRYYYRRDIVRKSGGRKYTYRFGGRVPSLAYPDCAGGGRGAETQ
Conditions: protein: recombinant; tags: N-terminal GST; dsDNA, one strand shown. Put shortly: as §1

The next experiment addresses T5, ELF3 (Homo sapiens, UniProt P78545 1-371).
T5 sequence: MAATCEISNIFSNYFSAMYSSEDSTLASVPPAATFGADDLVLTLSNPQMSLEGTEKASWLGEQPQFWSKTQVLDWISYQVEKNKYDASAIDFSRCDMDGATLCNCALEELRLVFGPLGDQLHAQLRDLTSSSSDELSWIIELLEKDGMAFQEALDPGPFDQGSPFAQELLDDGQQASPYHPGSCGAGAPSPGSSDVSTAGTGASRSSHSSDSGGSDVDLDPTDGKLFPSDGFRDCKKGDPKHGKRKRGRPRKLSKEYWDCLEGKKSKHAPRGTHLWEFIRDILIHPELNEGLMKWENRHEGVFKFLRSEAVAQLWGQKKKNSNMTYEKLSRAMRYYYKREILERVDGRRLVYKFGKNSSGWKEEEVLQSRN
The settings on record: protein: recombinant; tags: N-terminal GST; dsDNA, one strand shown. Put shortly: as §1

For the next experiment, the target named is CRX (Homo sapiens, UniProt O43186 1-299). Conditions: protein: recombinant; tags: N-terminal GST; dsDNA, one strand shown. Put shortly: as §1
Sequence of CRX (O43186 whole entry): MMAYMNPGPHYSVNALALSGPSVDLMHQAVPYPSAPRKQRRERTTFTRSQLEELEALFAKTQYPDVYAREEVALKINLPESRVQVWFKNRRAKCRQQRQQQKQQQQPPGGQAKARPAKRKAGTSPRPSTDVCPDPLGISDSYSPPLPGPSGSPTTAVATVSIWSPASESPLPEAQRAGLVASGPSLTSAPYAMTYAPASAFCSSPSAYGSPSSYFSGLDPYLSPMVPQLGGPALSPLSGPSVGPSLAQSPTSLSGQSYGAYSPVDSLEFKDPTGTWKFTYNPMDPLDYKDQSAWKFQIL
The target of another experiment is ETV1 (Homo sapiens, UniProt P50549 1-477). The settings on record: protein: recombinant; tags: N-terminal GST; dsDNA, one strand shown. The method, boiled down:
as §1

Another experiment concerns the target T6, ERF (Homo sapiens, UniProt P50548 1-548).
T6 sequence: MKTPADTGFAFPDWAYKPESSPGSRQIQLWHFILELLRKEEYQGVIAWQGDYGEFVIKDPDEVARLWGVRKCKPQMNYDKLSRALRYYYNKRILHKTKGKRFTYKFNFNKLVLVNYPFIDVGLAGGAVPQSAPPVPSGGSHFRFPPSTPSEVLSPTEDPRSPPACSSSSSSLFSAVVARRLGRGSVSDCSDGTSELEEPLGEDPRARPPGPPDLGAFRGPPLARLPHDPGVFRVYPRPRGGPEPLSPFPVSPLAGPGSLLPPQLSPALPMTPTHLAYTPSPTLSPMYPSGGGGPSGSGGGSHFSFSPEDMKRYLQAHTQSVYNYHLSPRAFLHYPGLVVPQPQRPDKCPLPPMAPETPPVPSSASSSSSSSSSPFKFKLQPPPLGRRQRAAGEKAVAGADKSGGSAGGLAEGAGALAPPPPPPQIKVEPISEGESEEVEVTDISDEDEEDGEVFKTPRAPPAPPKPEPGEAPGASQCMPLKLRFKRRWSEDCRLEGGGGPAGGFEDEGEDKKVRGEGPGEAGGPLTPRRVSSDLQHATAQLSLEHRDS
Conditions: protein: recombinant; tags: N-terminal GST; dsDNA, one strand shown. The method, boiled down:
as §1

The target of the next experiment is T7, ETV3L (Homo sapiens, UniProt Q6ZN32 1-361).
T7 sequence: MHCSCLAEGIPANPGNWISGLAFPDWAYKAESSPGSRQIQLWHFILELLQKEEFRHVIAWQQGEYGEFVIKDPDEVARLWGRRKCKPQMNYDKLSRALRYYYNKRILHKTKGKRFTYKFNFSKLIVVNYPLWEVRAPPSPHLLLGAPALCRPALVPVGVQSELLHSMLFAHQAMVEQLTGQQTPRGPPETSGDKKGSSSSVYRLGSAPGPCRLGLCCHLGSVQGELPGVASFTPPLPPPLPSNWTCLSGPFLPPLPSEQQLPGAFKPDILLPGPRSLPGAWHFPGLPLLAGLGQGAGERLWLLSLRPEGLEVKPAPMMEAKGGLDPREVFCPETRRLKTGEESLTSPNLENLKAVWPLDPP
Conditions: protein: recombinant; tags: N-terminal GST; dsDNA, one strand shown. Put shortly: as §1

Another experiment deals with T8, ETS2 (Homo sapiens, UniProt P15036 1-469).
T8 sequence: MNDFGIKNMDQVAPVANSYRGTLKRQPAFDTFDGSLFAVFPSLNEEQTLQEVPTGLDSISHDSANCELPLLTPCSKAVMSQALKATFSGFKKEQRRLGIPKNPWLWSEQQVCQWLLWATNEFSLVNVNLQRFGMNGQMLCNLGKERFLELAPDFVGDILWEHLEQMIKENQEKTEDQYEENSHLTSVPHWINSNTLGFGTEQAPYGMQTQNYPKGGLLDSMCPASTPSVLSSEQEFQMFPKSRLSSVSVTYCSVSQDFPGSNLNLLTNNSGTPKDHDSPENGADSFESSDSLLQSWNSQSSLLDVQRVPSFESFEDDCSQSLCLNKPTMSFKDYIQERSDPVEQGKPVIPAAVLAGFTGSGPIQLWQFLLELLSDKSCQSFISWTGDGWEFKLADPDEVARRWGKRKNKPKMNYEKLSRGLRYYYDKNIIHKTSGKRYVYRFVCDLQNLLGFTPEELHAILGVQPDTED
The settings on record: protein: recombinant; tags: N-terminal GST; dsDNA, one strand shown. Put shortly: as §1

The target of the next experiment is T9, SPDEF (Homo sapiens, UniProt O95238 1-335).
T9 sequence: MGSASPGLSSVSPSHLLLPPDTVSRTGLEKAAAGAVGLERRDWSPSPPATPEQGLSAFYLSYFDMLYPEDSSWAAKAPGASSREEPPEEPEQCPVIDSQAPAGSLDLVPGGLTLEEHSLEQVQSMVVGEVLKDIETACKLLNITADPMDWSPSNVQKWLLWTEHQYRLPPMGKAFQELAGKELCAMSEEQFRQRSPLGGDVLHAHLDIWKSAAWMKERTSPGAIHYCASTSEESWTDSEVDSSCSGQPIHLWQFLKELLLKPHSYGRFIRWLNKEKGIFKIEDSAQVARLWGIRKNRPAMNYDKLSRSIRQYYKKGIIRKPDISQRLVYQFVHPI
Conditions: protein: recombinant; tags: N-terminal GST; dsDNA, one strand shown. Put shortly:
as §1

The next experiment concerns the target T10, ETV7 (Homo sapiens, UniProt Q9Y603 1-341).
T10 sequence: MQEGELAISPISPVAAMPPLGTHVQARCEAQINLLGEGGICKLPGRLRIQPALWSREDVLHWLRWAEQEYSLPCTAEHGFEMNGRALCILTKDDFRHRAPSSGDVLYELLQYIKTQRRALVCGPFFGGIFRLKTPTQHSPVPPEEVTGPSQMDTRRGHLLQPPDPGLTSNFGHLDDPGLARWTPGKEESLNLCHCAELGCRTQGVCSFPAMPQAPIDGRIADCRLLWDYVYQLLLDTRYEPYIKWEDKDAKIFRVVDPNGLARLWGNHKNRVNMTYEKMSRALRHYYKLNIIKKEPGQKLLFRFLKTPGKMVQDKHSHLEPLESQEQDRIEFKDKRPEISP
The settings on record: protein: recombinant; tags: N-terminal GST; dsDNA, one strand shown. The method, boiled down:
as §1

The next experiment concerns the target T11, ELF5 (Homo sapiens, UniProt Q9UKW6-2 1-255).
T11 sequence: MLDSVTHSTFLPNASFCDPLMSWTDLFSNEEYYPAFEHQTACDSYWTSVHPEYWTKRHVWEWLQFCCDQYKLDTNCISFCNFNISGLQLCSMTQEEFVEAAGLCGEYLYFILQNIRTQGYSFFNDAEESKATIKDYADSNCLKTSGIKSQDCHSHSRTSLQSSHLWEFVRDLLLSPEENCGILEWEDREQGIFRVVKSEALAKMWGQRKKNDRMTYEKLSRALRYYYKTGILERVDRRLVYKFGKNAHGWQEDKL
The settings on record: protein: recombinant; tags: N-terminal GST; dsDNA, one strand shown. Put shortly:
as §1

Another experiment concerns the target T12, ETV3 (Homo sapiens, UniProt P41162-2 1-143).
T12 sequence: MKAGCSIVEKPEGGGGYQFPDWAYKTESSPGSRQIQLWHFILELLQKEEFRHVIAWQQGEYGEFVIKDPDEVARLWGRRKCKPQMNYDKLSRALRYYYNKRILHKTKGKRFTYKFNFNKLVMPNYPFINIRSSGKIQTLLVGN
Conditions: protein: recombinant; tags: N-terminal GST; dsDNA, one strand shown. The method, boiled down:
as §1

The target of a further experiment is ETV6 (Homo sapiens, UniProt P41212 1-452). Conditions: protein: recombinant; tags: N-terminal GST; dsDNA, one strand shown. Put shortly: as §1
Sequence of ETV6 (P41212 whole entry): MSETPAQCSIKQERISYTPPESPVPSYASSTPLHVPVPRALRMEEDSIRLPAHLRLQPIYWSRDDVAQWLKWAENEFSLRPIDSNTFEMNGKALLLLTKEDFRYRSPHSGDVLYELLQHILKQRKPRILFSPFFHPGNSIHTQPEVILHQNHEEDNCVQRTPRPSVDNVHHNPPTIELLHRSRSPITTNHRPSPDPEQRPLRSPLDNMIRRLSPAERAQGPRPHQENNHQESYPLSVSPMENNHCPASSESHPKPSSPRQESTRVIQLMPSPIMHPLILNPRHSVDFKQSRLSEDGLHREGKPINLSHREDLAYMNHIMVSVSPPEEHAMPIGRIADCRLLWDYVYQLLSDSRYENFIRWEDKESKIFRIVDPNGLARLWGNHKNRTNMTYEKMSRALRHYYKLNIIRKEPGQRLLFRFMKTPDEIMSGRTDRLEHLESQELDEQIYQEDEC

Sequence of ETV1 (P50549 whole entry): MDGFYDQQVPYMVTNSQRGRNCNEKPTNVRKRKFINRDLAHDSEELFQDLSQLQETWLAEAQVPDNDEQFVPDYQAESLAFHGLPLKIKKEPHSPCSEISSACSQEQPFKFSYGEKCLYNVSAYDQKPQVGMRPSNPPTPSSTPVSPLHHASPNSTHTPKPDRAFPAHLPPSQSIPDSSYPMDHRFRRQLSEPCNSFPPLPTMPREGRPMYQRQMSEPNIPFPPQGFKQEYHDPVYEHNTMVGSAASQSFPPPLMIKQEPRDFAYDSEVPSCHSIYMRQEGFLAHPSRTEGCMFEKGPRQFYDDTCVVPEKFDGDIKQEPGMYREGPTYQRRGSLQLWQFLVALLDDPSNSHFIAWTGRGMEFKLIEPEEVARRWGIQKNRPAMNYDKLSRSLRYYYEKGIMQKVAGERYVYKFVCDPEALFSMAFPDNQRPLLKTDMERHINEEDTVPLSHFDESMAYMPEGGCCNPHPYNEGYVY
Sequence of HSF1 (Q00613 whole entry): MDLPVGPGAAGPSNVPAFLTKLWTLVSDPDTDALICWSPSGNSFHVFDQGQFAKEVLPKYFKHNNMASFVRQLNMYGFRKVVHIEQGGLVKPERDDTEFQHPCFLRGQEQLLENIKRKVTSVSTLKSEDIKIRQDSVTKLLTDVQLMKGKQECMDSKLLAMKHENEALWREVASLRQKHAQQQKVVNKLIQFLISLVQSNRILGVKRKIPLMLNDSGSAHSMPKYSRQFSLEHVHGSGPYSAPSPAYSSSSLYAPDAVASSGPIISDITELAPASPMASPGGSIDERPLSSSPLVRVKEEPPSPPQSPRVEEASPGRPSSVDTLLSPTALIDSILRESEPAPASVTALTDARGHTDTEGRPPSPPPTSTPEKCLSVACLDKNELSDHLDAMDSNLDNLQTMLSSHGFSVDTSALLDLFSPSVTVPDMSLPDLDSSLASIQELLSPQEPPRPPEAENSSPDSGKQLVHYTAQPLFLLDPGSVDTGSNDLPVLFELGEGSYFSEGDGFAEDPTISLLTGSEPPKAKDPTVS
Sequence of ETV5 (P41161 whole entry): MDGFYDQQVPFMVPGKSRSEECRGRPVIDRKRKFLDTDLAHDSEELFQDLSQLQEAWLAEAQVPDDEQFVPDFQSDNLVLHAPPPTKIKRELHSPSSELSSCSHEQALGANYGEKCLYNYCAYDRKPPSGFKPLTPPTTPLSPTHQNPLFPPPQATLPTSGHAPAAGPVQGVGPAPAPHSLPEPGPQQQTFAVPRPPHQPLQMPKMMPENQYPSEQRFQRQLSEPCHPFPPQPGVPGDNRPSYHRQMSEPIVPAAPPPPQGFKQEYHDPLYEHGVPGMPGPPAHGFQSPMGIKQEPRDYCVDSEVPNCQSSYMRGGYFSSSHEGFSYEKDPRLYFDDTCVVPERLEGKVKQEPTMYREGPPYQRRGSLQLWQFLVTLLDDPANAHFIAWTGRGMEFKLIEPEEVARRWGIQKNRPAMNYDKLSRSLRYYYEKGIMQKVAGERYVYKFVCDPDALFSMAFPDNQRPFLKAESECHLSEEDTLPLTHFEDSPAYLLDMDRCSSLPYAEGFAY

With AAGATG, the binding signal with FEV is 1.01 fold enrichment (6-mer frequency, TF over GST control); with ETV5, 1.14 fold enrichment (6-mer frequency, TF over GST control); with HSF1 it was 1.19 fold enrichment (6-mer frequency, TF over GST control); in the experiment with SPIC it was 1.1 fold enrichment (6-mer frequency, TF over GST control); with ELF4 it was 1.24 fold enrichment (6-mer frequency, TF over GST control); in the experiment with ELK4 it was 1.22 fold enrichment (6-mer frequency, TF over GST control). In addition, the binding signal was 1.13 fold enrichment (6-mer frequency, TF over GST control) in the experiment with ETV2; 1.19 fold enrichment (6-mer frequency, TF over GST control) in the experiment with ELF3; 1.27 fold enrichment (6-mer frequency, TF over GST control) with CRX; 1.12 fold enrichment (6-mer frequency, TF over GST control) in the experiment with ETV1; 1.18 fold enrichment (6-mer frequency, TF over GST control) with ERF; 1.12 fold enrichment (6-mer frequency, TF over GST control) with ETV3L. Besides, the binding signal in the experiment with ETS2 is 1.16 fold enrichment (6-mer frequency, TF over GST control); in the experiment with SPDEF it was 1.1 fold enrichment (6-mer frequency, TF over GST control); with ETV7, 1.12 fold enrichment (6-mer frequency, TF over GST control); in the experiment with ELF5 it was 1.14 fold enrichment (6-mer frequency, TF over GST control); in the experiment with ETV3, 1.09 fold enrichment (6-mer frequency, TF over GST control); with ETV6, 1.2 fold enrichment (6-mer frequency, TF over GST control).
